TGFb SMAD3 inh – TGF-b pathway inhibition. HepG2 CAGA-GFP TGF-b/SMAD3 reporter, GFP fluorescence, 18 h; TGF-beta stimulated, 500 pg/mL final. Potency, µM (highest dose often 46.1 µM), without a hit: at the highest dose activity, negative = inhibition, most hits filed as inhibitors. actives 1.2% (n = 410,000). AID 588855; note: % is set by controls: 0 for no effect and ±100 for the full control effect; nearly all actives have a fitted effect of over 65% in size
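Per well, imaged GFP fluorescence of HEPG2 CAGA-GFP cells gives the signal; cells get compound, then TGF-beta (500 pg/mL final), 18 h at 37 degrees C; %Activity versus -TGF-beta and +DMSO controls.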
DT40 TDP1 no CPT – qHTS for Inhibitors of human tyrosyl-DNA phosphodiesterase 1 (TDP1): qHTS in cells in absence of CPT; actives 15% (n = 420,000); Potency, µM (titrated, usually from 46.2 µM), for inactives: at the highest dose activity change, negative = growth inhibition, most hits filed as inhibitors; DT40 Tdp1-/- hTDP1 cells, no CPT, ATP luminescence, 48 h; note: % is set by controls: 0 for no effect and ±100 for the full control effect; nearly all actives have a fitted effect of over 55% in size
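Chicken DT40 Tdp1-/- cells stably complemented with human TDP1 were seeded at 400 cells/well with DMSO in place of 20 nM camptothecin. After compound pinning, cells grew at least 48 hr at 37 °C; viability read by CellTiter-Glo luminescence.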
DT40 TDP1 CPT – DT40-hTDP1 cell growth loss with CPT. chicken DT40 Tdp1-/-;hTDP1 cells + 20 nM CPT, ATP luminescence, 48 h. Potency, µM (doses to about 46.2 µM), for inactives: at the highest dose activity change, negative = growth inhibition, hits mostly inhibitors. actives 12% (n = 420,000). AID 686979; note: % is set by controls: 0 for no effect and ±100 for the full control effect; nearly all actives have a fitted effect of over 55% in size
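Cell growth measured by CellTiter-Glo luminescence after a minimum 48 h, 37 C compound exposure with 20 nM CPT in Tdp1-knockout DT40 cells stably expressing hTDP1, seeded 400/well; qHTS titration format.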
ATXN viability – viability counter-screen for ATXN expression inhibitors. S2 cells (HEK-293 line with an ATXN2-luciferase reporter) viability, CellTiter-Fluor protease fluorescence, 24 h. Potency, µM (top dose mostly 56.7 µM), most hits filed as cytotoxic. actives 0.49% (n = 400,000). AID 651635; note: nearly all actives have a fitted effect of over 40% in size
ATXN2 expr inh – reduces ATXN2 reporter expression in HEK-293 cells; HEK-293 ATXN2-luciferase reporter, luminescence, 24 h; Potency, µM (highest dose often 57 µM), for inactives: at the highest dose activity change, negative = inhibition, most hits filed as inhibitors; actives 0.72% (n = 360,000); note: % is set by controls: 0 for no effect and ±100 for the full control effect; nearly all actives have a fitted effect of over 55% in size
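ATXN2-luciferase reporter cells (luciferase flanked by upstream and downstream ATXN2 gene portions) were treated 24 h at 37 °C with compounds at up to 57 uM. SteadyGlo luminescence gave expression; GF-AFC fluorescence gave viability.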
HepG2 viability – kills HepG2 cells in TGF-b inhibitor counter-screen. HepG2 CAGA-GFP viability, ATP luminescence, 18 h. Potency, µM (highest dose often 46.1 µM), for the others: at the highest dose activity change, negative = cytotoxicity, actives largely listed as cytotoxic. actives 0.76% (n = 410,000). AID 588856
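HepG2 CAGA-GFP cells (1000/well, DMEM with 1% FBS) received compound, then TGF-beta at 500 pg/mL final, and were incubated 18 hours at 37 degrees C. Viability was read by CellTiter-Glo luminescence. Media-only wells were set as complete cell-killing and DMSO as no toxicity.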
The depositor's hits bear a star; i = inactive; u = inconclusive; x = not tested or not shown; ! = not active in a repeat. The list is not random: actives were taken first. Their share in the collection is about 17%. Calls come from the whole dose curve; as a rule, active = well fitted curve in the direction sought with a large enough effect; inconclusive = small, poorly fitted or top-dose-only effect, or another doubt; inactive = no such curve, though single readings can be large; an effect the other way counts as inactive or inconclusive. Potency is the fitted concentration of half-maximal effect.

SMILES | TGFb SMAD3 inh | DT40 TDP1 no CPT | DT40 TDP1 CPT | ATXN viability | ATXN2 expr inh | HepG2 viability
Cc1cc(OCCCCOc2ccc(S(N)(=O)=O)c(C)c2)ccc1S(N)(=O)=O | u | u | 18µM* | i | x | -34%
CCC(=O)c1ccc(OCc2ccc(C(=O)OC)cc2)c(OC)c1 | 10% | u | 4% | u | 19% | -17%
CN(c1ccc(-c2csc(NC(=O)C3CC(=O)N(Cc4ccco4)C3)n2)cc1)S(C)(=O)=O (centres undefined) | -12% | -16% | u | i | -9% | -21%
CN1CC(=O)N(CC(=O)N2N=C(c3ccc(Cl)cc3)CC2c2ccco2)C1=O (centres undefined) | -18% | u | u | i | -17% | 2%
O=c1c2c3c(sc2n2cnnc2n1Cc1ccccc1)CN(Cc1ccccc1)CC3 | -5% | 15µM* | 16µM* | i | 4% | -4%
CCN(CC)CCc1nc(-c2ccccc2)no1 | -1% | 4.1µM*! | 6.5µM*! | i | 5% | -1%
COc1cc2c[n+](C)c3c4ccccc4ccc3c2cc1OC | -27% | 1.5µM* | 1µM* | i | -35% | -11%
Cc1ccc(C(=O)c2cn(Cc3cccc(C)c3)c3nc(C)ccc3c2=O)cc1 | u | 21µM* | u | i | -21% | -39%
CCNc1ncc2nc(-c3cccs3)c(=O)n(Cc3cccc(OC)c3)c2n1 | x | -3% | -15% | x | x | x
COc1ccc(-n2cnc3cc(C(=O)NCCC4=CCCCC4)ccc32)cc1 | u | u | 18µM* | u | u | -43%
O=[N+]([O-])c1cc(-c2nc(-c3ccccc3)no2)ccc1NCc1cccnc1 | u | 5.8µM* | 12µM* | i | 5% | -8%
C=CCn1c(O)c(N=NC(=S)Nc2ccccc2C)c2cc(S(=O)(=O)N3CCOCC3)ccc21 | u | 0.73µM* | 3.3µM* | i | -33% | -18%
Cc1ccc2[nH]c(CSc3nnc(NC(=O)COc4ccccc4)s3)cc(=O)c2c1 | u | -10% | -23% | i | -27% | 3%
C[C@H]1CN([C@@H](C)CO)C(=O)c2cccc(NC(=O)Nc3ccc(C(F)(F)F)cc3)c2O[C@@H]1CN(C)Cc1ccc(Cl)c(Cl)c1 | u | 3.7µM* | 3.3µM* | 14µM* | 0% | 13µM*
O=C(c1ccc2c(c1)OCO2)N1CCN(c2ccc(Cl)cc2)CC1 | -6% | u | -25% | i | -17% | -45%
CC(=O)Nc1ccccc1-c1nc2ccccc2n(C(C)C(=O)Nc2cc(Cl)ccc2C)c1=O (centres undefined) | u | 26µM* | u | u | -7% | -16%
C#C[C@]1(O)CC[C@@H]2[C@@H]3CCc4cc(O)ccc4[C@H]3CC[C@@]21C | x | x | x | x | -16% | x
Cc1cc([N+](=O)[O-])cc(/C=N\NC(=O)C2COc3ccccc3O2)c1O (centres undefined) | -22% | 13µM* | 16µM* | u | u | -3%
CCc1ccc(CNC(=O)C2CCN(C(=O)N3CC(CC)Oc4ccc(C)cc43)CC2)cc1 (centres undefined) | -18% | 21µM* | 21µM* | x | x | -20%
Nc1ccn([C@@H]2O[C@H](CO)[C@@H](O)[C@H]2O)c(=O)n1 | -4% | -1% | 2% | i | u | 4%
COC(=O)c1scc(-c2ccc(C)cc2)c1S(=O)(=O)Nc1ccc(OC(F)(F)F)cc1 | -9% | -9% | -7% | i | 3% | -15%
O=C(CCS(=O)(=O)c1ccc(Br)cc1)Nc1ccccn1 | -2% | -23% | -23% | i | 3% | -4%
COc1ccc(Nc2nnc(-c3cc4cc(Cl)ccc4oc3=O)s2)cc1 | 2% | 7% | 14% | u | 0% | 4%
O=C(O)CCCn1c(O)c(C=C2N=c3ccccc3=N2)sc1=S | 0% | u | u | u | -16% | -4%
COC(=O)c1nc(N2CCN(S(=O)(=O)c3ccc(C)cc3)CC2)c2ccccc2n1 | x | 18µM* | u | x | x | x
SMILES | TGFb SMAD3 inh | DT40 TDP1 no CPT | DT40 TDP1 CPT | ATXN viability | ATXN2 expr inh | HepG2 viability
O=C(c1cc(-c2ccco2)on1)N1CCN(C(c2ccccc2)c2ccccc2)CC1 | u | 16µM* | 16µM* | i | -31% | -17%
CN(C)S(=O)(=O)c1ccc(C(=O)Nc2cc(=O)n(C)c(=O)n2C)cc1 | 11% | -1% | -18% | i | 0% | 1%
COc1cc(N)c(Cl)cc1C(=O)N[C@H]1CCN(CCCOc2ccc(F)cc2)C[C@@H]1OC | x | 27µM* | -82% | x | x | x
N[C@@H](C(=O)N[C@@H]1C(=O)N2C(C(=O)O)=C(Cl)CC[C@H]12)c1ccccc1 | x | -19% | -1% | x | x | x
COc1ccccc1/C=C/c1ccnc2ccccc12 | -24% | 14µM* | u | x | x | -33%
Cc1ccc(S(=O)(=O)N2CCC(=O)N(C(COCc3cccc(C(F)(F)F)c3)Cc3ccccc3)CC2)cc1 (centres undefined) | -20% | 21µM* | u | u | 3% | -23%
Nc1nnnn1CC(=O)N/N=C/c1cc([N+](=O)[O-])ccc1O | -12% | -9% | -23% | u | -30% | -17%
CCN(CC)S(=O)(=O)c1cc(NC(=O)Cn2ncc(Cl)c(Cl)c2=O)ccc1C | -18% | 2.3µM* | 3.7µM* | u | u | 1%
Cc1ccc(C(=O)c2cn(Cc3cc(C)ccc3C)c3nc(C)ccc3c2=O)cc1 | u | 21µM* | u | i | u | -37%
Nc1ncnc2c1ncn2C1CCCO1 (centres undefined) | -11% | -7% | 3% | i | 4% | 25%
O=C(c1ccc(CS(=O)Cc2ccccc2Cl)o1)N1CCN(c2cccc(Cl)c2)CC1 (centres undefined) | u | u | u | i | u | -30%
CC1CCc2c(sc3nnn(CC(=O)Nc4cccc(C(F)(F)F)c4)c(=O)c23)C1 (centres undefined) | u | 21µM* | u | i | 4% | -21%
CC1(C(=O)Nc2cccc(C#N)c2)CCN1C(=O)c1ccccc1CCc1ccccc1 (centres undefined) | u | 23µM* | u | u | -33% | -32%
CCc1cccc(CC)c1NC(=S)/C(=C(\[O-])c1ccc(Cl)s1)[n+]1ccccc1 | u | 1.8µM* | 2.3µM* | i | -28% | -32%
